41 compounds from PubChem BioAssay (NCATS) can be followed below.

Records with an inconclusive call do not appear. A number with no mark means an inactive call. Calls of active or inactive are those of the source. The call rests on the fitted dose curve; in most records, active means well fitted curve in the direction sought with a large enough effect; inconclusive means small, poorly fitted or top-dose-only effect, or another doubt; inactive means no such curve, though single readings can be large; an effect the other way counts as inactive or inconclusive.

The subject of assay [1] is Zika virus NS2B-NS3 protease (unlinked complex). Kind of assay: Primary screen GU Rhodamine qHTS for Zika virus inhibitors: Unlinked NS2B-NS3 protease assay (AID 1347159). Further: nearly all actives have a fitted effect of over 60% in size. Further: potency means the concentration at half of the fitted maximal effect. On activity change, negative = inhibition: on the % scale 0 is the no-effect control and ±100 the full control effect. The gist of the method: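 Enzyme 25 nM in Tris-HCl pH 8.0 + 0.01% Tween 20; compounds up to 114 microM, 15 min RT dark; + Rhod110 substrate 1.5 microM; read t0 and 15 min; delta fluorescence → % inhibition → 4-parameter Hill fit.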
(Quantitative high-throughput screening tests each substance at several concentrations.)

The subject of assay [2] is Zika virus NS2B-NS3 protease (linked construct). Kind of assay: Confirmatory screen NINDS AMC qHTS for Zika virus inhibitors (AID 1347152). Further: potency means the concentration at half of the fitted maximal effect; nearly all actives have a fitted effect of over 70% in size. The gist of the method: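 Purified NS2B-NS3 protease with NS2B hydrophilic domain linked to NS3 protease domain by flexible linker, 1 nM final in 10 mM Tris-HCl pH 8.0, 0.01% Tween 20. Compounds preincubated 15 min, room temperature; Bz-Nle-KRR-AMC 10 microM (Km 18.3 µM); 15-min fluorescence change, 4-parameter Hill fit.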

The subject of assay [3] is Zika virus NS2B-NS3 protease (unlinked complex). Kind of assay: Confirmatory screen GU AMC qHTS for Zika virus inhibitors (AID 1347153).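 Further: enzyme at 25 nM with substrate at 10 µM below its Km of 18.3 µM; potency means the concentration at half of the fitted maximal effect; nearly all actives have a fitted effect of over 70% in size.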 Summed up: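 Fluorescence change (ex 340/em 450 nm) over 15 min, ~20% substrate conversion, normalized to no-inhibitor and no-enzyme controls, then Hill-fitted. Unlinked protease at 25 nM; AMC peptide 10 µM.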
Assay [4] can be described thus: Confirmatory screen GU Rhodamine qHTS for Zika virus inhibitors qHTS (AID 1347157). Further: potency means the concentration at half of the fitted maximal effect; nearly all actives have a fitted effect of over 70% in size. Summed up: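 Unlinked NS2B/NS3, 25 nM; Rhod110 peptide, 1.5 microM; compounds, up to 114 microM. Reaction run 15 min at RT in 10 mM Tris-HCl pH 8.0, 0.01% Tween 20; kinetic fluorescence change fitted with a 4-parameter Hill model.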
Assay [5] can be described thus: ZIKV-mCherry secondary qHTS for Zika virus inhibitors (AID 1347158). Further: potency means the concentration at half of the fitted maximal effect. The gist of the method:
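Read-out is percent infection: mCherry-positive Vero cells (nuclear-proximal intensity >450 RFU, 3 SD above negative controls) counted by high-content imaging of Hoechst-stained, PFA-fixed wells after 48-72 h with ZIKV-mCherry at MOI 1 and compound.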

In assay [6] the test system is Zika virus NS2B-NS3 protease (linked construct). Kind of assay: Primary screen NINDS Rhodamine qHTS for Zika virus inhibitors (AID 1347160). Further: nearly all actives have a fitted effect of over 55% in size. Further: potency means the concentration at half of the fitted maximal effect. On activity change, negative = inhibition: on the % scale 0 is the no-effect control and ±100 the full control effect. The gist of the method: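 Enzyme (25 nM, linked NS2B-NS3) was preincubated 15 min with compound in 10 mM Tris-HCl pH 8.0, 0.01% Tween 20. Rhodamine110 substrate (1.5 microM) was then added and fluorescence read at start and after 15 min.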

A short description of assay [7]: Confirmatory screen NINDS Rhodamine qHTS for Zika virus inhibitors (AID 1347161). Further: potency means the concentration at half of the fitted maximal effect; nearly all actives have a fitted effect of over 60% in size. The gist of the method: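 Kinetic fluorescence (Ex 480 nm, Em 540 nm) over 15 min with 1.5 microM Rhodamine110 peptide and 25 nM linked protease.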
Assay [8] has as its system Zika virus NS2B-NS3 protease (linked). Kind of assay: 384 well plate NINDS AMC confirmatory qHTS for Zika virus inhibitors (AID 1347163).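 Further: linked protease at 5 30 or 60 nM final depending on run; fluorescence of AMC released from Ac-VKTGKR-AMC peptide cleaved by the protease; top concentration of the series differs between compounds; 0% = no-inhibitor control and -100% = no-enzyme control; nearly all actives have a fitted effect of over 50% in size.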 Summed up:
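Enzyme (5, 30 or 60 nM final) first met test compounds for ~15 min. The AMC-tagged peptide Ac-VKTGKR-AMC followed at 30 microM. Fluorescence was then recorded at 25 min and scaled against no-enzyme and no-inhibitor wells.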

The subject of assay [9] is Zika virus NS2B-NS3 protease (linked construct). Kind of assay: 384 well plate NINDS Rhodamine confirmatory qHTS for Zika virus inhibitors (AID 1347164).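 Further: fluorescence from protease cleavage of Ac-LKRR-rhodamine 110 substrate; top concentration of the series differs between compounds; plate controls were no-inhibitor control for no effect and no-enzyme control for full effect; nearly all actives have a fitted effect of over 65% in size.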 Summed up: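 Linked protease at a final 5 nM, 30 nM or 60 nM was preincubated ~15 min with compounds, then given 10 microM Ac-LKRR-Rhodamine 110. Fluorescence (ex 485/em 538 nm) after 25 min in the dark at room temperature.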

Assay [10] in a line: Vero cells viability qHTS for Zika virus inhibitors (AID 1347167). Further: on the % scale 0 is the no-effect control and ±100 the full control effect. The gist of the method:
(§1)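 To flag cytotoxic protease inhibitors, viability is measured by ATP-dependent luminescence (CellTiter Glo) after cells attached overnight receive compound for 24 to 48 hours in DMEM with 4% FBS.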

Assay [11] in a line: HepG2 cells viability qHTS for Zika virus inhibitors (AID 1347168). Further: on the % scale 0 is the no-effect control and ±100 the full control effect. Summed up: as §1

As to `COC1C(=O)CCC2(CO2)C1(O)C1(C)OC1CC=C(C)C` (stereo unspecified), in assay [1], the Potency was 44.7 µM (active).
Consider `CC(C)c1cccc2c(-c3ccccc3)cc(-c3ccc(-c4ccc(C(=O)O)cc4)[nH]3)nc12`, for which the Potency in assay [2] is 44.1 µM (active); in assay [3], 49.4 µM (active); in [4], 1.97 µM (active); in assay [5], 7.08 µM (active); in assay [1], 3.55 µM (active); in [6] it was 7.08 µM (active). The Potency in [7] was 2.21 µM (active). Also, the Potency entry in assay [8] and in assay [9] was “inactive” throughout. In addition, the call in assay [10] and in [11] was inactive.
Regarding `C[C@@]12C[C@]3(O)O[C@H](O1)[C@]1(COC(=O)c4ccccc4)[C@H]3C[C@@]12O[C@@H]1O[C@H](CO)[C@@H](O)[C@H](O)[C@H]1O`, the Potency entry in assay [1] and in assay [6] was “inactive” in each case.
As for `C[C@H]1CC[C@@H]2N(C1)C[C@@H]1[C@H]([C@@H](O)[C@H](O)[C@]3(O)[C@H]1C[C@@]14OC5(O)[C@@H](C[C@@H](O)[C@@H]31)[C@]4(C)CC[C@@H]5O)[C@]2(C)O`, the Potency result in [1] and in assay [6] was “inactive” in each case.
Regarding `CC(=O)O[C@H]1C[C@@]2(C)[C@@H](CC[C@H]3[C@@]4(C)C=CC(=O)[C@@H](C)[C@@H]4[C@H](O)C(=O)[C@@]32C)/C1=C(/CCC=C(C)C)C(=O)O`, the Potency entry in [1] and in [6] was “inactive” each time.
Turning to `CC1OC2OC(=O)C3(C)CC4=C(CO)C5=C(CC(=O)C4(C)C(C1=O)C23)C(C)(C)OC(=O)C5` (stereo unspecified), the Potency entry in assay [1] and in assay [6] was “inactive” in each case.
Take `CC(C)CN(C[C@@H](O)[C@H](Cc1ccccc1)NC(=O)O[C@@H]1CO[C@H]2OCC[C@H]21)S(=O)(=O)c1ccc(N)cc1`: the Potency entry in [1] and in [6] was “inactive” in each case.
Regarding `O=C(O)c1ccccc1NC(=O)N1CCC(c2ccccc2C(F)(F)F)CC1`, the Potency in assay [1] is 22.4 µM (active).
For the compound `O=C(O)c1cccc(S(=O)(=O)N2CCc3ccccc3C2)c1`, the Potency entry in assay [1] and in assay [6] was “inactive” throughout.
`Cc1cc(C)c(Nc2ccnc(Nc3ccc(C#N)cc3)n2)c(C)c1`: the Potency entry in assay [1] and in [6] was “inactive” throughout.
As for `CC(C)C1=CC2C(CC[C@]2(C)O)[C@](C)(O)CC1` (stereo partly specified), the Potency entry in assay [1] and in assay [6] was “inactive” each time.
As for `CCOc1cc(CC(=O)NC(CC(C)C)c2ccccc2N2CCCCC2)ccc1C(=O)O` (stereo unspecified), in assay [1], the Potency is 20 µM (active).
Turning to `CCOC(=O)C(CCc1ccccc1)NC1CSC(c2cccs2)CN(CC(=O)O)C1=O` (stereo unspecified), the Potency entry in [1] and in [6] was “inactive” each time.
With `COc1cccc(Nc2ncnn3ccc(CN4CC[C@@H](N)[C@H](O)C4)c23)c1`, the Potency result in assay [1] and in assay [6] was “inactive” in each case.
Turning to `C[C@H](O)[C@H](O)/C=C/c1cccc(O)c1CO`, the Potency result in assay [1] and in assay [6] was “inactive” in each case.
For `COc1ccc(N2CCOCC2)c2sc(NC(=O)N3CCC(C)(O)CC3)nc12`, in [1], the Potency result was “inactive”.
Regarding `C=C1C[C@]23C[C@H]1CC[C@H]2[C@@]1(C)CCC[C@@]2(C)C(=O)O[C@@H]([C@@H]3O)[C@@H]12`, the Potency result in assay [1] and in assay [6] was “inactive” each time.
Take `Cn1cc(-c2ccc3nnc(Sc4ccc5nn(C)cc5c4)n3n2)cn1`: the Potency entry in assay [1] and in [6] was “inactive” each time.
As to `CC(C)CC(=O)O[C@@H]1OC=C(CO[C@@H]2O[C@H](CO)[C@@H](O)[C@H](O)[C@H]2O)[C@H]2[C@@H]3O[C@H]3[C@@](O)(CO)[C@@H]12`, the Potency entry in [1] and in assay [6] was “inactive” each time.
Turning to `Cc1cc2c(F)c(Oc3ncnn4cc(OCC(C)O)c(C)c34)ccc2[nH]1` (stereo unspecified), the Potency result in assay [1] and in assay [6] was “inactive” throughout.
`CC(C)S(=O)(=O)NC[C@H](C)c1ccc(NC(=O)c2cc(F)cc(F)c2)cc1`: the Potency result in assay [1] and in assay [6] was “inactive” throughout.
For `C=C1C(=O)OC2CC3(C)C(CC12)C(C)=CC(O)C3OC(C)=O` (stereo unspecified), the Potency in assay [1] is 25.1 µM (active).
On the same count and under the same terms, as for `C=CC(=O)N1CCN(C(=O)CNc2cc(I)c(Cl)cc2O)CC1`, the entry is “inactive”.
In the case of `CNS(=O)(=O)c1ccccc1Nc1nc(Nc2ccc(N3CCN(C)CC3)cc2OC)ncc1Cl`, the Potency entry in assay [1] and in assay [6] was “inactive” throughout.
Regarding `CCOc1ccc(S(=O)(=O)n2c(C)nc3ccccc32)cc1`, the Potency entry in assay [1] and in [6] was “inactive” each time.
For `O=C(OC[C@@]1(O)CO[C@@H](O[C@H]2[C@H](Oc3ccc(O)cc3)O[C@H](CO)[C@@H](O)[C@@H]2O)[C@@H]1O)c1ccc(O)cc1`, the Potency result in [1] is “inactive”.
With `COC(=O)[C@@H](O)[C@H]1[C@@]2(C)CC3(O)[C@@H](C(=O)[C@H]2O)[C@]24O[C@]25CC(=O)O[C@@H](c2ccoc2)[C@]5(C)CCC4[C@]13C` (stereo partly specified), the Potency entry in [1] and in assay [6] was “inactive” throughout.
On to `CC(C)c1cc2c(c(O)c1O)[C@@]13CCCC(C)(C)[C@@H]1[C@H](OC3=O)C2=O`, for which, in assay [1], the Potency is 8.91 µM (active).
With `COc1cc(O)c([C@@H](CC(=O)N2CC(C)CC(C)C2)c2ccc3c(c2)OCO3)c(OC)c1` (stereo partly specified), the Potency result in [1] is “inactive”.
As for `COc1cc(/C=C/CO)cc(OC)c1O[C@@H]1O[C@H](CO[C@@H]2O[C@H](CO)[C@@H](O)[C@H](O)[C@H]2O)[C@@H](O)[C@H](O)[C@H]1O`, the Potency entry in assay [1] and in [6] was “inactive” in each case.
As for `CCNCc1nc2c(N)nc3ccccc3c2n1CC(C)(C)O`, the Potency result in assay [1] and in assay [6] was “inactive” in each case.
As for `Nc1ncnc2c1ncn2CCNCCCCCO`, the Potency result in [1] and in [6] was “inactive” throughout.
`CC1(C)[C@@H](O)CC[C@]2(C)[C@H]3CC=C4[C@@H]5C[C@](C)(C(=O)O)CC[C@]5(C)CC[C@@]4(C)[C@]3(C)CC[C@@H]12`: the Potency in assay [1] was 7.08 µM (active).
As for `CNC(=O)c1ccccc1Nc1cc(Nc2ccc(N3CCOCC3)cc2OC)ncc1C(F)(F)F`, the Potency result in [1] and in [6] was “inactive” in each case.
Regarding `COC(=O)C12CCC(C)C(C)C1C1=CCC3C4(C)CCC(OC(C)=O)C(C)(C)C4CCC3(C)C1(C)CC2` (stereo unspecified), the Potency result in assay [1] and in assay [6] was “inactive” throughout.
With `CC(C)/C=C1\NC(=O)C(C(C)C)n2c1nc1c(c2=O)C=CC=CO1` (stereo unspecified), the Potency entry in assay [1] and in assay [6] was “inactive” each time.
With `CC/C=C\[C@H](O)[C@H](O)C1=C(C)C(=O)[C@]2(O1)C(=O)N[C@@](OC)(C(=O)c1ccccc1)[C@@H]2O`, the Potency result in [1] and in [6] was “inactive” in each case.
Turning to `CC[C@@H](N)CNc1ccnc(-c2cc(-c3cnn(C)c3)ccc2O)n1`, the Potency result in [1] and in [6] was “inactive” in each case.
In the case of `COC1CC(O[C@H]2CC[C@@]3(C)C(CCC4C3[C@H](OC(C)=O)[C@@H](OC(=O)/C=C/c3ccccc3)[C@]3(C)C(C(C)=O)CC[C@]43O)C2)OC(C)C1OC1CC(OC)C(OC2CC(OC)C(OC3OC(C)C(OC4OC(CO)C(O)C(O)C4O)C(OC)C3O)C(C)O2)C(C)O1` (stereo partly specified), the activity change, negative = inhibition in assay [1] is -9.68% [at 19.1 µM]; in assay [6] it was 20.6% [at 10.7 µM].
`Cc1ccc(S(=O)(=O)n2ccc(-c3c(-c4ccc(Cl)cc4)noc3C)n2)cc1`: the Potency result in [1] and in assay [6] was “inactive” each time.
Regarding `COc1c(Nc2ncc(Cl)c(N[C@H]3[C@@H](C(N)=O)[C@@H]4C=C[C@H]3C4)n2)ccc2c1CC[C@@H](N1CCOCC1)CC2`, the Potency result in [1] and in assay [6] was “inactive” each time.
